Read-outs that look alike come from different tables or passages of the source.

Our source for the potency estimated from few doses values is paper PMC11062922 (Nature Chemical Biology, 2023).

Holding throughout (parameters): species or system human, MV4-11 + K-562 + COLO205 + SK-N-BE2 + OVCAR-8
One test concerns MET. The following applies: read-out: apparent Kd, compound concentrations: 100 nM and 1000 nM (sheet 'Samples'), n = 1.
The subject of the next test is NUAK2. The following applies: read-out: apparent Kd; compound concentrations: 100 nM and 1000 nM (sheet 'Samples'), CATDS: 9.7596009365087198E-3; n = 1.
The subject of the next test is SPR. The following applies: read-out: apparent Kd, compound concentrations: 100 nM and 1000 nM (sheet 'Samples'), n = 1.
The next test relates to MAP4K3. The conditions noted are these: read-out: apparent Kd, n = 1.
The subject of the next test is MCM5. The following applies: read-out: apparent Kd; compound concentrations:100 nM and 1000 nM (sheet 'Samples'); n = 1.
The test system of a further test is CDC42. The following applies: read-out: apparent Kd, compound concentrations: 100 nM and 1000 nM (sheet 'Samples'), n = 1.
Another test has as its system CDC7. The following applies: read-out: apparent Kd, n = 1.
The subject of a further test is PRKCA. The conditions noted are these: read-out: apparent Kd; compound concentrations:100 nM and 1000 nM (sheet 'Samples'); n = 1.
For the next test, the system named is PIM1. The following applies: read-out: apparent Kd, compound concentrations: 100 nM and 1000 nM (sheet 'Samples'), n = 1.
In the next test the test system is CHEK1. The conditions noted are these: read-out: apparent Kd; compound concentrations:100 nM and 1000 nM (sheet 'Samples'); n = 1.
A further test deals with MAP3K1. The conditions noted are these: read-out: apparent Kd; compound concentrations:100 nM and 1000 nM (sheet 'Samples'); n = 1.
Another test has as its system AIFM1. The conditions noted are these: read-out: apparent Kd, n = 1.
The subject of a further test is MAPK1. The following applies: read-out: apparent Kd, n = 1.
For a further test, the system named is MST1R. The conditions noted are these: read-out: apparent Kd; compound concentrations:100 nM and 1000 nM (sheet 'Samples'); n = 1.
The next test deals with TP53RK. The conditions noted are these: read-out: apparent Kd, n = 1.
Another test has as its system AKT3. The conditions noted are these: read-out: apparent Kd; compound concentrations:100 nM and 1000 nM (sheet 'Samples'); n = 1.
Where [1] appears, read: compound concentrations:100 nM and 1000 nM (sheet 'Samples').

As to `CNC(=O)c1ccccc1Nc1nc(Nc2cccc(CS(C)(=O)=O)c2)ncc1C.O=CO` [GSK1520489A], the potency estimated from few doses is 12.2 nM in the test on MET (CATDS: 7.7828561887260297E-2), 1500 nM in the test with NUAK2 and 749 nM in the test with SPR (CATDS: 1.1311991214782401E-2).
With `Cn1cc(-c2cnc(N)c3c(-c4ccc5c(c4)CCN5C(=O)Cc4ccccc4)csc23)cn1` [GSK2593074A], the potency estimated from few doses in the test with MAP4K3 (setting [1]) is 1570 nM; in the test with MCM5, 1530 nM.
For `Cc1ccc(O)cc1Nc1ccnc2ccc(C(C)(C)C)cc12` [GW856805X], in the test on CDC42 (CATDS: 2.73171121323963E-2), the potency estimated from few doses is 1430 nM.
In the case of `N#Cc1cccc(Nc2nccc(-c3cnn4ncccc34)n2)c1` [GW778894X], the potency estimated from few doses in the test on CDC7 (setting [1]) is 1240 nM; in the test on PRKCA it was 1180 nM.
Turning to `CN1CCN(Cc2ccc(-c3ccc4c(Nc5ccc(Oc6ccccn6)cc5)ccnc4c3)o2)CC1` [GW567140X], the potency estimated from few doses with CDC42 (CATDS: 3.5970497134968603E-2) was 1290 nM.
With `O=S(=O)(CCOCc1ccc(-c2ccc3ncnc(Nc4ccc(OCc5cccc(F)c5)c(Cl)c4)c3c2)o1)c1ccccc1` [GW615311X], the potency estimated from few doses in the test with PIM1 (CATDS: 3.06146278904708E-2) was 1120 nM.
Turning to `COc1cc(/C=N/Nc2ncnc3[nH]ncc23)ccc1O` [GW578748X], the potency estimated from few doses with CHEK1 is 592 nM.
Take `CN1CCN(Cc2ccc(NC(=O)Nc3ccc(N(C)c4ccnc(Nc5ccc(CS(C)(=O)=O)cc5)n4)cc3)cc2)CC1.Cl` [GW827654A]: the potency estimated from few doses with MET (CATDS: 3.7030406739302302E-2) is 1380 nM.
`Nc1ncc(-c2cn[nH]c2)c2scc(-c3ccc4c(c3)CCN4C(=O)Cc3ccccc3)c12` [GSK2593067A]: the potency estimated from few doses in the test on MAP4K3 (compound concentrations: 100 nM and 1000 nM (sheet 'Samples'), CATDS: 5.6013670337788E-2) is 2210 nM.
Take `Cn1cc(C2=C(c3cn(CCCCCO)c4ccccc34)C(=O)NC2=O)c2ccccc21` [RO0318053-000]: the potency estimated from few doses in the test on CDC7 (compound concentrations: 100 nM and 1000 nM (sheet 'Samples'), CATDS: 8.0152233997933905E-2) is 1890 nM.
Turning to `COc1cc2ncn(-c3cc(OCc4sccc4Cl)c(C(N)=O)s3)c2cc1OC` [GSK448459A], the potency estimated from few doses in the test with MAP3K1 was 511 nM.
In the case of `Cc1ccc(C(=O)NC2CC2)cc1-c1ccc2[nH]ncc2c1` [GW820759X], the potency estimated from few doses in the test with AIFM1 (compound concentrations: 100 nM and 1000 nM (sheet 'Samples'), CATDS: 0.35268476986263803) was 1040 nM.
Regarding `COc1cc(F)c(F)c(F)c1C(=O)c1cnc(NC2CCN(S(C)(=O)=O)CC2)nc1N` [RO4600703-000], the results for the potency estimated from few doses in the test with AIFM1 (setting [1]) and in the test on MAPK1 (setting [1]) were 939 nM and 1580 nM, respectively.
For the compound `CC(=O)Nc1ccc2c(C3=C(c4cn(C)c5ccccc45)C(=O)NC3=O)cn(C)c2c1` [RO0317596-000], the potency estimated from few doses with MAPK1 (compound concentrations: 100 nM and 1000 nM (sheet 'Samples'), CATDS: 0.12847476759448101) is 1100 nM.
Take `Cn1cc(C2=C(c3cccc([N+](=O)[O-])c3)C(=O)NC2=O)c2ccccc21` [RO0317474-000]: the potency estimated from few doses in the test on CDC7 (compound concentrations: 100 nM and 1000 nM (sheet 'Samples'), CATDS: 0.13743963750211899) was 1670 nM.
With `COc1cc2ncn(-c3cc(O[C@H](C)c4ccccc4Cl)c(C(N)=O)s3)c2cc1OC` [GSK237701A], in the test with MAP3K1, the potency estimated from few doses is 398 nM.
For the compound `CCCCCNC(=O)[C@@H]1CCCN2C(=O)CC[C@H](NC(=O)[C@H](Cc3ccc(OP(=O)(O)O)cc3)NC(C)=O)C(=O)N12` [RO0324694-000], in the test with AIFM1 (setting [1]), the potency estimated from few doses is 1670 nM.
For `COc1cc(N2CCN(C(C)C)CC2)ccc1Nc1nc(Nc2cccc(F)c2C(=O)O)c2cc[nH]c2n1` [GSK1819799A], the potency estimated from few doses in the test on PIM1 (CATDS: 4.9008652633002601E-2) is 1330 nM; in the test with SPR (CATDS: 4.2652137830011101E-2), 2000 nM.
As to `NC(=O)c1cccnc1COc1cc(-c2ccc(N3CCOCC3)nc2)cc2ncccc12` [BI01125081], in the test with MST1R, the potency estimated from few doses was 1120 nM.
For the compound `COc1ccc(Nc2nccc(N3CCC(NC(=O)Nc4cccc(OC)c4)C3)n2)cc1` (stereo not shown) [GSK1379742A], the potency estimated from few doses in the test on TP53RK (compound concentrations: 100 nM and 1000 nM (sheet 'Samples'), CATDS: 0.10793216189185099) was 2270 nM.
For `Fc1ccc(-c2ncn(C3CCNCC3)c2-c2ccnc(Oc3ccc4c(c3)OCO4)n2)cc1` [SB-250715], the potency estimated from few doses in the test with AKT3 was 2290 nM.
As for `Cl.Oc1ccc2ncnc(Nc3ccc(OCc4ccccc4)cc3)c2c1` [GI262866A], the potency estimated from few doses in the test with MAPK1 (setting [1]) was 617 nM.
`COc1cccc(C2=C(c3cn(C)c4c(C)cccc34)C(=O)NC2=O)c1` [RO3301012-000]: the potency estimated from few doses in the test on CDC7 (compound concentrations: 100 nM and 1000 nM (sheet 'Samples'), CATDS: 0.10055770090402801) is 1800 nM.
On to `Fc1cccc(COc2ccc(Nc3ncncc3C#Cc3ccccc3)cc2Cl)c1` [GW651576X], for which the potency estimated from few doses in the test on CDC42 (CATDS: 5.6163427913581303E-2) is 1410 nM.
Consider `Nc1c(C(=O)c2ccccc2)cnn1-c1ccc(F)cc1` [RO1151246-000], for which the figures for the potency estimated from few doses in the test with AKT3 and in the test on TP53RK (setting [1]) were 1420 nM and 1850 nM, respectively.
Regarding `Cl.Fc1cccc(COc2ccc(Nc3ncnc4cc(-c5ccc[nH]5)sc34)cc2Cl)c1` [GW693881A], the potency estimated from few doses in the test with AIFM1 (compound concentrations: 100 nM and 1000 nM (sheet 'Samples'), CATDS: 0.160865216132973) is 1350 nM.
With `Cc1[nH]nc2c1N=C(c1ccccc1Cl)c1cc([N+](=O)[O-])ccc1N2` [RO0274406-000], the potency estimated from few doses in the test with MAPK1 (compound concentrations: 100 nM and 1000 nM (sheet 'Samples'), CATDS: 7.1630348262951699E-2) was 1230 nM.
